# Screen size: about 5,500 compounds; about 2,000 (36%) were called active. About 18% were inconclusive and are not listed. The list shows a part of the results. A number with no mark means an inactive call. Rule as the data show it: active = normalized growth mostly below about 0.91 (no sharp cut-off); inconclusive = no clear call, values can overlap the other calls; inactive = mostly above about 0.92.
# Test: chemical genetic growth profiling, strain panel (AID 1159580);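 also: tested at 20 µM; growth read once vehicle control cultures reached saturation at 30 °C; 1 = growth at the plate median or of vehicle wells; lower values mean less growth of the strain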
# Conditions: S. cerevisiae deletion strains, growth OD
structure (smiles),measurement,setting,value
CC(C)(O)C#Cc1ccc(/C=N\Nc2c(Cl)cc(Cl)cc2Cl)cc1,normalized growth,"locus YAR019C, strain CDC15, hits give low values",0.982
same,normalized growth,"locus YBL105C, strain PKC1, hits give low values",0.982
same,normalized growth,"locus YBR135W, strain CKS1, hits give low values",0.962
same,normalized growth,"locus YBR136W, strain MEC1, hits give low values",0.979
same,normalized growth,"locus YBR160W, strain CDC28, hits give low values",0.969
same,normalized growth,"locus YDL017W, strain CDC7, hits give low values",0.982
same,normalized growth,"locus YDL028C, strain MPS1, hits give low values",0.973
same,normalized growth,"locus YDL101C, strain DUN1, hits give low values",0.986
same,normalized growth,"locus YDL108W, strain KIN28, hits give low values",0.968
same,normalized growth,"locus YDL132W, strain cdc53, hits give low values",0.969
same,normalized growth,"locus YDL214C, strain PRR2, hits give low values",0.881
same,normalized growth,"locus YDR052C, strain DBF4, hits give low values",0.978
same,normalized growth,"locus YDR054C, strain cdc34, hits give low values",0.963
same,normalized growth,"locus YDR226W, strain ADK1, hits give low values",0.978
same,normalized growth,"locus YDR477W, strain SNF1, hits give low values",0.773
same,normalized growth,"locus YER123W, strain YCK3, hits give low values",0.86
same,normalized growth,"locus YER133W, strain GLC7, hits give low values",0.862
same,normalized growth,"locus YFL009W, strain cdc4, hits give low values",0.975
same,normalized growth,"locus YFL029C, strain CAK1, hits give low values",0.973
same,normalized growth,"locus YFR003C, strain YPI1, hits give low values",0.978
same,normalized growth,"locus YFR019W, strain FAB1, hits give low values",0.848
same,normalized growth,"locus YFR028C, strain CDC14, hits give low values",0.976
same,normalized growth,"locus YGR040W, strain KSS1, hits give low values",0.833
same,normalized growth,"locus YGR052W, strain FMP48, hits give low values",0.769
same,normalized growth,"locus YGR092W, strain DBF2, hits give low values",0.746
same,normalized growth,"locus YHR030C, strain SLT2, hits give low values",0.354 (active)
same,normalized growth,"locus YHR079C, strain IRE1, hits give low values",0.668
same,normalized growth,"locus YHR082C, strain KSP1, hits give low values",0.591 (active)
same,normalized growth,"locus YHR205W, strain SCH9, hits give low values",0.832
same,normalized growth,"locus YIL147C, strain SLN1, hits give low values",0.973
same,normalized growth,"locus YJL095W, strain BCK1, hits give low values",0.341 (active)
same,normalized growth,"locus YJL157C, strain FAR1, hits give low values",0.886
same,normalized growth,"locus YJR016C, strain ILV3, hits give low values",0.973
same,normalized growth,"locus YJR066W, strain TOR1 (second series), hits give low values",0.86
same,normalized growth,"locus YJR066W, strain TOR1, hits give low values",0.728
same,normalized growth,"locus YKL048C, strain ELM1, hits give low values",0.93
same,normalized growth,"locus YKL067W, strain YNK1, hits give low values",0.893
same,normalized growth,"locus YKL101W, strain HSL1, hits give low values",0.765
same,normalized growth,"locus YKL193C, strain SDS22, hits give low values",0.974
same,normalized growth,"locus YKL203C, strain TOR2, hits give low values",0.838
same,normalized growth,"locus YLR113W, strain HOG1, hits give low values",0.574 (active)
same,normalized growth,"locus YML070W, strain DAK1, hits give low values",0.707
same,normalized growth,"locus YMR001C, strain CDC5, hits give low values",0.974
same,normalized growth,"locus YMR205C, strain PFK2 (second series), hits give low values",0.925
same,normalized growth,"locus YMR277W, strain FCP1, hits give low values",0.971
same,normalized growth,"locus YNL006W, strain LST8, hits give low values",0.984
same,normalized growth,"locus YNL020C, strain ARK1, hits give low values",0.758
same,normalized growth,"locus YNL161W, strain CBK1, hits give low values",0.98
same,normalized growth,"locus YNL183C, strain NPR1, hits give low values",0.728
same,normalized growth,"locus YNL207W, strain RIO2, hits give low values",0.981
same,normalized growth,"locus YNL222W, strain SSU72, hits give low values",0.979
same,normalized growth,"locus YNL307C, strain MCK1 (second series), hits give low values",0.768
same,normalized growth,"locus YOL078W, strain AVO1, hits give low values",0.978
same,normalized growth,"locus YOL136C, strain PFK27, hits give low values",0.904
same,normalized growth,"locus YOR061W, strain CKA2, hits give low values",0.73
same,normalized growth,"locus YOR119C, strain RIO1, hits give low values",1.03
same,normalized growth,"locus YOR231W, strain MKK1, hits give low values",0.708
same,normalized growth,"locus YOR329C, strain SCD5, hits give low values",0.983
same,normalized growth,"locus YPL031C, strain PHO85, hits give low values",0.709
same,normalized growth,"locus YPL153C, strain RAD53, hits give low values",0.85
same,normalized growth,"locus YPL204W, strain HRR25, hits give low values",0.839
same,normalized growth,"locus YPL209C, strain IPL1, hits give low values",0.979
same,normalized growth,"locus YPL256C, strain CLN2, hits give low values",0.766 (active)
same,normalized growth,"locus YPR025C, strain CCL1, hits give low values",0.972
same,normalized growth,"locus YPR106W, strain ISR1, hits give low values",0.977
same,normalized growth,"locus YPR111W, strain DBF20, hits give low values",0.962
same,normalized growth,"strain NNK1, hits give low values",0.972
same,normalized growth,"strain TSCII, hits give low values",0.977
CN(C)CCCO[C@@H]1[C@H]2OC(C)(C)O[C@H]2O[C@@H]1C(O)CO (stereo not given in full),normalized growth,"locus YAL040C, strain CLN3, hits give low values",1
same,normalized growth,"locus YCL061C, strain MRC1 (second series), hits give low values",1
same,normalized growth,"locus YDR150W, strain NUM1, hits give low values",1
same,normalized growth,"locus YDR363W, strain ESC2, hits give low values",1
same,normalized growth,"locus YER002W, strain NOP16, hits give low values",1.02
same,normalized growth,"locus YGR078C, strain PAC10, hits give low values",1.01
same,normalized growth,"locus YJR075W, strain HOC1, hits give low values",1.01
same,normalized growth,"locus YNL175C, strain NOP13, hits give low values",1.01
same,normalized growth,"locus YNL197C, strain WHI3, hits give low values",1.03
same,normalized growth,"locus YNL224C, strain SQS1, hits give low values",1
same,normalized growth,"locus YOR083W, strain WHI5 (second series), hits give low values",1.01
same,normalized growth,"locus YPL241C, strain CIN2, hits give low values",1.01

# Reference: PubChem BioAssay AID1159580 (chemical genetic matrix, 2015)
